Reference: PubChem BioAssay AID1159580 (chemical genetic matrix, 2015)
The campaign covered roughly 5,500 compounds. About 2,000 (36%) were called active. About 18% were inconclusive and are not listed. Cut-off read from the data, not from the text of the source: active = normalized growth mostly below about 0.91 (no sharp cut-off); inconclusive = no clear call, values can overlap the other calls; inactive = mostly above about 0.92. This is one part of the list.

Assay: chemical genetic growth profiling, strain panel (AID 1159580);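 note: tested at 20 µM; growth read once vehicle control cultures reached saturation at 30 °C; 1 = growth at the plate median or of vehicle wells; lower values mean less growth of the strain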
Details: S. cerevisiae deletion strains, growth OD
[1] = locus YHR030C, strain SLT2, stronger effect = lower value
[2] = locus YJL095W, strain BCK1, stronger effect = lower value

Measured: normalized growth

COc1ccc(-c2coc3cc(O)ccc3c2=O)c(OC)c1
inactive: locus YAL013W, strain DEP1, stronger effect = lower value 1.01 | locus YAL021C, strain ccr4, stronger effect = lower value 0.995 | locus YAL026C, strain drs2, stronger effect = lower value 1.01 | locus YAL030W, strain snc1, stronger effect = lower value 1 | locus YBL061C, strain skt5, stronger effect = lower value 0.996 | locus YBR009C, strain hhf1, stronger effect = lower value 1.01 | locus YBR021W, strain FUR4, stronger effect = lower value 0.887 | locus YBR023C, strain chs3, stronger effect = lower value 1.01 | locus YBR171W, strain sec66, stronger effect = lower value 1.01 | locus YBR229C, strain ROT2, stronger effect = lower value 1 | locus YBR231C, strain swc5, stronger effect = lower value 0.982 | locus YBR279W, strain paf1, stronger effect = lower value 1.01 | locus YCL011C, strain gbp2, stronger effect = lower value 1.03 | locus YCL016C, strain dcc1, stronger effect = lower value 1.01 | locus YCL029C, strain bik1, stronger effect = lower value 1.01 | locus YCL069W, strain vba3, stronger effect = lower value 1.01 | locus YCR088W, strain abp1, stronger effect = lower value 1 | locus YDL005C, strain med2, stronger effect = lower value 1 | locus YDL035C, strain GPR1, stronger effect = lower value 1 | locus YDL040C, strain nat1, stronger effect = lower value 1 | locus YDL074C, strain BRE1, stronger effect = lower value 1.02 | locus YDL101C, strain DUN1, stronger effect = lower value 1 | locus YDL185W, strain tfp1, stronger effect = lower value 0.994 | locus YDL192W, strain arf1, stronger effect = lower value 0.99 | locus YDR001C, strain nth1, stronger effect = lower value 1 | locus YDR069C, strain doa4, stronger effect = lower value 0.982 | locus YDR101C, strain arx1, stronger effect = lower value 0.982 | locus YDR137W, strain rgp1, stronger effect = lower value 0.995 | locus YDR159W, strain sac3, stronger effect = lower value 0.976 | locus YDR162C, strain NBP2, stronger effect = lower value 0.937 | locus YDR195W, strain ref2 0.974 | locus YDR297W, strain sur2, stronger effect = lower value 0.995 | locus YDR318W, strain mcm21, stronger effect = lower value 1 | locus YDR334W, strain swr1, stronger effect = lower value 0.994 | locus YDR335W, strain msn5, stronger effect = lower value 1.02 | locus YDR388W, stronger effect = lower value 1 | locus YDR392W, strain spt3, stronger effect = lower value 0.951 | locus YDR502C, strain sam2, stronger effect = lower value 1 | locus YEL003W, strain gim4, stronger effect = lower value 0.985 | locus YEL037C, strain rad23, stronger effect = lower value 1.01 | locus YEL061C, strain CIN8 (second series), stronger effect = lower value 1 | locus YEL061C, strain CIN8, stronger effect = lower value 1 | locus YER015W, strain faa2, stronger effect = lower value 1.02 | locus YER016W, strain bim1, stronger effect = lower value 0.999 | locus YER110C, stronger effect = lower value 1.03 | locus YER111C, strain swi4, stronger effect = lower value 0.999 | locus YER155C, strain BEM2 (second series), stronger effect = lower value 0.977 | locus YER155C, strain BEM2, stronger effect = lower value 1.01 | locus YER167W, strain BCK2, stronger effect = lower value 1.01 | locus YFR010W, strain ubp6, stronger effect = lower value 0.984 | locus YGL078C, strain dbp3, stronger effect = lower value 0.988 | locus YGL086W, strain mad1, stronger effect = lower value 0.991 | locus YGL167C, strain pmr1, stronger effect = lower value 1.01 | locus YGL173C, strain kem1, stronger effect = lower value 0.997 | locus YGL227W, strain vid30, stronger effect = lower value 0.992 | locus YGL240W, strain doc1, stronger effect = lower value 0.972 | locus YGL248W, strain PDE1, stronger effect = lower value 1 | locus YGL253W, strain hxk2, stronger effect = lower value 0.981 | locus YGR135W, strain pre9, stronger effect = lower value 0.993 | locus YGR229C, strain SMI1, stronger effect = lower value 0.97 | locus YGR252W, strain gcn5, stronger effect = lower value 1.01 | locus YHR013C, strain ard1, stronger effect = lower value 1.01 | locus YHR027C, strain rpn1, stronger effect = lower value 1 | [1] 1.01 | locus YHR079C, strain IRE1 (second series), stronger effect = lower value 1.01 | locus YHR094C, strain hxt1, stronger effect = lower value 0.995 | locus YHR129C, strain ARP1, stronger effect = lower value 1.02 | locus YHR142W, strain chs7, stronger effect = lower value 0.999 | locus YHR200W, strain rpn10, stronger effect = lower value 1 | locus YIL066C, strain RNR3, stronger effect = lower value 0.994 | locus YIL073C, strain SPO22, stronger effect = lower value 1.02 | locus YIL125W, strain kgd1, stronger effect = lower value 0.996 | locus YIR030C, strain dcg1, stronger effect = lower value 0.999 | locus YJL092W, strain hpr5, stronger effect = lower value 1 | locus YJL095W, strain BCK1 (second series), stronger effect = lower value 1 | [2] 0.976 | locus YJL115W, strain asf1, stronger effect = lower value 1.01 | locus YJL129C, strain trk1, stronger effect = lower value 1.03 | locus YJL134W, strain LCB3, stronger effect = lower value 1.01 | locus YJL154C, strain vps35, stronger effect = lower value 1 | locus YJL164C, strain tpk1, stronger effect = lower value 1.01 | locus YJL166W, strain qcr8, stronger effect = lower value 0.995 | locus YJL168C, strain set2, stronger effect = lower value 1.02 | locus YJL187C, strain SWE1 (second series), stronger effect = lower value 0.998 | locus YJL187C, strain SWE1, stronger effect = lower value 1.02 | locus YJR043C, strain POL32, stronger effect = lower value 0.999 | locus YJR075W, strain HOC1, stronger effect = lower value 0.994 | locus YKL009W, strain mrt4, stronger effect = lower value 1.04 | locus YKL068W, stronger effect = lower value 1.01 | locus YKL085W, strain MDH1 (second series), stronger effect = lower value 0.996 | locus YKL085W, strain MDH1, stronger effect = lower value 0.996 | locus YKL160W, strain elf1, stronger effect = lower value 1.02 | locus YKL190W, strain CNB1, stronger effect = lower value 1 | locus YKR001C, strain vps1, stronger effect = lower value 0.973 | locus YKR026C, strain gcn3, stronger effect = lower value 1 | locus YKR091W, strain srl3, stronger effect = lower value 1.01 | locus YLL001W, strain dnm1, stronger effect = lower value 0.963 | locus YLL026W, stronger effect = lower value 1 | locus YLL041C, strain sdh2, stronger effect = lower value 1.01 | locus YLR027C, strain aat2, stronger effect = lower value 1.01 | locus YLR039C, strain RIC1, stronger effect = lower value 0.976 | locus YLR058C, strain SHM2, stronger effect = lower value 1.01 | locus YLR102C, strain apc9, stronger effect = lower value 1 | locus YLR221C, strain rsa3, stronger effect = lower value 1 | locus YLR258W, strain gsy2, stronger effect = lower value 1.01 | locus YLR262C, strain YPT6 (second series), stronger effect = lower value 0.995 | locus YLR262C, strain YPT6, stronger effect = lower value 0.989 | locus YLR268W, strain sec22, stronger effect = lower value 0.991 | locus YLR320W, strain mms22, stronger effect = lower value 1 | locus YLR330W, strain CHS5, stronger effect = lower value 1.02 | locus YLR342W, strain FKS1 (second series), stronger effect = lower value 1.03 | locus YLR342W, strain FKS1, stronger effect = lower value 1.02 | locus YLR357W, strain rsc2, stronger effect = lower value 0.98 | locus YLR370C, strain arc18, stronger effect = lower value 1 | locus YLR371W, strain rom2, stronger effect = lower value 0.998 | locus YLR384C, strain iki3, stronger effect = lower value 0.998 | locus YLR418C, strain cdc73, stronger effect = lower value 0.971 | locus YML016C, strain PPZ1, stronger effect = lower value 1 | locus YML032C, strain rad52, stronger effect = lower value 1.01 | locus YML120C, strain ndi1, stronger effect = lower value 1.02 | locus YML124C, strain tub3, stronger effect = lower value 1 | locus YMR058W, strain fet3, stronger effect = lower value 1 | locus YMR078C, strain ctf18, stronger effect = lower value 1.01 | locus YMR125W, strain sto1, stronger effect = lower value 1.01 | locus YMR129W, stronger effect = lower value 1.01 | locus YMR205C, strain PFK2, stronger effect = lower value 1.01 | locus YMR223W, strain ubp8, stronger effect = lower value 1.01 | locus YMR231W, strain pep5, stronger effect = lower value 1.01 | locus YMR307W, strain GAS1, stronger effect = lower value 0.901 | locus YNL067W, strain RPL9B, stronger effect = lower value 0.984 | locus YNL071W, strain lat1, stronger effect = lower value 1.01 | locus YNL128W, strain TEP1, stronger effect = lower value 1 | locus YNL209W, strain ssb2, stronger effect = lower value 1.01 | locus YNL233W, strain BNI4, stronger effect = lower value 0.993 | locus YNL248C, strain rpa49, stronger effect = lower value 1 | locus YNL250W, strain rad50, stronger effect = lower value 1.01 | locus YNL271C, strain bni1, stronger effect = lower value 0.992 | locus YNL298W, strain CLA4, stronger effect = lower value 1.01 | locus YNL307C, strain MCK1, stronger effect = lower value 1.01 | locus YNL322C, strain KRE1 (second series), stronger effect = lower value 1.01 | locus YNR049C, strain mso1, stronger effect = lower value 1.01 | locus YNR052C, strain pop2, stronger effect = lower value 1.01 | locus YOL012C, strain htz1 0.93 | locus YOL147C, strain pex11, stronger effect = lower value 0.998 | locus YOR001W, strain rrp6, stronger effect = lower value 0.998 | locus YOR061W, strain CKA2, stronger effect = lower value 1 | locus YOR069W, strain VPS5, stronger effect = lower value 1.01 | locus YOR070C, strain gyp1, stronger effect = lower value 1.01 | locus YOR080W, strain dia2, stronger effect = lower value 1 | locus YOR083W, strain WHI5, stronger effect = lower value 1.02 | locus YOR106W, strain vam3, stronger effect = lower value 1.03 | locus YOR136W, strain idh2, stronger effect = lower value 0.997 | locus YOR144C, strain elg1, stronger effect = lower value 0.988 | locus YOR184W, strain ser1, stronger effect = lower value 0.952 | locus YOR265W, strain rbl2, stronger effect = lower value 1.01 | locus YOR270C, strain vph1, stronger effect = lower value 0.959 | locus YOR290C, strain snf2, stronger effect = lower value 1.02 | locus YOR316C, strain cot1, stronger effect = lower value 1.01 | locus YPL051W, strain arl3, stronger effect = lower value 1.01 | locus YPL055C, strain LGE1, stronger effect = lower value 0.971 | locus YPL078C, strain atp4, stronger effect = lower value 1.03 | locus YPL106C, strain sse1, stronger effect = lower value 1.01 | locus YPL240C, strain hsp82, stronger effect = lower value 1.01 | locus YPL241C, strain CIN2, stronger effect = lower value 0.992 | locus YPR119W, strain clb2, stronger effect = lower value 1.01 | locus YPR141C, strain kar3, stronger effect = lower value 1 | locus YPR163C, strain tif3, stronger effect = lower value 0.999 | locus YPR167C, strain met16, stronger effect = lower value 1.01 | strain wtn01, stronger effect = lower value 1.01

COc1ccc2c(=O)c(-c3ccc(O)cc3)coc2c1
inactive: [1] 0.966 | locus YHR079C, strain IRE1, stronger effect = lower value 0.939 | [2] 0.962 | locus YJR066W, strain TOR1, stronger effect = lower value 0.918 | locus YLR113W, strain HOG1, stronger effect = lower value 0.955 | locus YNL183C, strain NPR1, stronger effect = lower value 0.918 | locus YOR231W, strain MKK1, stronger effect = lower value 0.942 | locus YPL256C, strain CLN2, stronger effect = lower value 0.925
